This note sets out measurements from PubChem BioAssay AID493084 (National Center for Advancing Translational Sciences (NCATS), 2011).

Values joined by “and” are separate entries in the source; they are usually repeats but may differ in a detail not shown here. Equal entries are not always repeated. The campaign covered roughly 360,000 compounds. About 650 (0.18%) were called active. The sample holds actives, similar compounds and a random draw of the others, so the mix is not that of the screen. Cut-off read from the data, not from the text of the source: active = activation above about 30%; inactive = the rest.

Sequence of Thyrotropin-releasing hormone receptor (Homo sapiens) (P34981 whole entry, looked up): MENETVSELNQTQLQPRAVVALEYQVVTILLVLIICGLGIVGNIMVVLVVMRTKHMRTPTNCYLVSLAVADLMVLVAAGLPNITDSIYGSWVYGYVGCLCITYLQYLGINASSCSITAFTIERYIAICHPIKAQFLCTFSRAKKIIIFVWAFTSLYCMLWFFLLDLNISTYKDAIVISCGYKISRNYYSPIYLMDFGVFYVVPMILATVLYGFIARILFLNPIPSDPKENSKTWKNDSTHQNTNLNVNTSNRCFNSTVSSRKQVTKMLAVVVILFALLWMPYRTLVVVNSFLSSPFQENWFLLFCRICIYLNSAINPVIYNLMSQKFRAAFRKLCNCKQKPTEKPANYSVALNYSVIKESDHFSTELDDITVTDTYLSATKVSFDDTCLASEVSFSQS

The experiment has as its target Thyrotropin-releasing hormone receptor (Homo sapiens) (UniProt P34981). In words: qHTS for Small Molecule Agonists and Allosteric Enhancers of Human TRH Receptor: Primary Screen for Agonists. Note: 0% is about no effect. To be noted: TRHR cells, calcium flux fluo-8, FDSS agonist mode; at 2 µM; hits give high values. The source says:
NIH Chemical Genomics Center [NCGC] NIH Molecular Libraries Probe Centers Network [MLPCN] MLPCN Grant: MH089816-01 Assay Submitter (PI): Marvin Gershengorn This project aims to identify small drug-like molecules that activate (agonists) the thyrotropin releasing hormone (TRH) receptor (TRHR) or enhance its TRH-stimulated activity (allosteric enhancers). TRHR, a drug-accessible cell surface receptor expressed in specific brain regions, and its ligand TRH have been implicated in several central nervous system disorders, including depression and anxiety. Small molecule TRHR agonists or allosteric enhancers that are metabolically stable and able to cross the blood-brain barrier might serve as probes to elucidate the roles of brain TRH receptors in animal models, and might be valuable as lead compounds for the development of drugs to treat patients with central nervous system disorders. Upon TRHR-Gq activation in TRHR cells, intracellular calcium is released from stores in the endoplasmic reticulum. […] This primary screen measures compound-induced activation of calcium release.
For the HTS assay freshly prepared cells are plated at a density of 2000/well in 3 ul of complete DMEM medium containing 10% serum in 1536-well plates and cultured over night at 37 C in a humidified incubator with 5% CO2. The next day, 2 ul of a no wash calcium dye (ABD Bioquest) was added to the cells and plates were incubated at room temperature for 1 hour. For the assay, assay plates were loaded into the FDSS kinetic plate reader. A 10 cycle (1 second/cycle) baseline measurement is taken and then the FDSS online 1536 pintool delivers 23 nl of compound library (as well as TRH controls) to the plate. The plate is measured for kinetically at 1 cycle/sec for 180 seconds and is considered to be the agonist portion of the assay (eg, compounds which activate a positive calcium response during this portion are flagged as potential agonists). Following the 180 second read, 1 ul of either an EC20 (positive modulation assay) is delivered by an onboard pipette head. Measurements are taken kinetically for an additional 180 seconds. TRHR FDSS Screening Protocol 1. Reagent, 3 uL 2000 cells/well 1536 TC treated Black plate in media containing 10% FCS 2. Time, 18 hours, 33.5C 5% CO2 (cells grown at 37C) 3. Reagent, 2 uL ABD fluo-8 Ca dye 4. Time, 30 min-1.5hrs hours, Room temp (6 plates/batch) 5. Detector, EX 480/EM 530C, FDSS 10 cycles baseline (1sec/cycle) 6. Compound, 23 nL of stock solution from library 7. Detector, EX 480/EM 530C, FDSS […] (1sec/cycle) Agonist mode 8. Compound, 1 ul EC20 of TRH made up in HEPES HBSS, 10 nM final 9. Detector, EX 480/EM 530C, FDSS 100 cycles (1sec/cycle) Potentiator mode
`Cc1ccc(CNC(=O)c2cccc3c2C(=O)c2ccc(N4CCC(C)CC4)cc2S3(=O)=O)cc1`: the activation is 86.3% (active).
Consider `CCc1cccc(NC(=O)CN(c2ccc(C)c(C)c2)S(=O)(=O)c2ccsc2C(=O)OC)c1`, for which the activation is 0.768% (inactive).
The value for `COc1cccc2cc(-c3nc(Cl)c4c5c(sc4n3)CC(C)CC5)c(=O)oc12` (stereo not drawn) was 0.639% (inactive); that for `COCCn1c(CCC(=O)Nc2cc(C)ccc2C)nc2cccnc21` was -1.95% (inactive); that for `COC(=O)c1ccccc1NC(=O)c1ccc(C#N)cc1` was 0.34% (inactive).
In the case of `Cc1cc2nc3c(=O)n(Cc4ccccc4)c(=O)[nH]c3nc2cc1N`, the activation is 134% (active).
For the compound `N#Cc1nc(/C=C/c2ccc(F)cc2)oc1NC1CCCCC1`, the activation was 0.903% (inactive).
As to `COc1cc(Cl)c(NC(=O)CC(C)S(=O)(=O)c2cc3c(cc2C)NC(=O)CO3)c(OC)c1` (stereo not drawn), the activation was -0.196% (inactive).
As for `Cc1ccc(S(=O)(=O)NC(N)=NCCC[C@@H](NC(=O)CNC(=O)c2ccccc2)C(=O)Nc2cc(C(F)(F)F)ccc2Cl)cc1`, the activation was -1.22% (inactive).
As to `Cc1nc2ccn(Cc3cccnc3)c(=O)c2cc1C(=O)N1CCN(c2ccccc2F)CC1`, the activation is -0.337% (inactive).
Regarding `Cc1ccc(C(=O)NC2CCN(C#N)CC2)cc1`, the activation is 0.438% (inactive).
Regarding `Cc1ccc(Cn2ncc3c4sc(C)cc4n(C)c3c2=O)c(C)c1`, the activation is 0.195% (inactive).
Regarding `O=C1NC(=O)C2C1C(c1ccc([N+](=O)[O-])cc1)=NN2Cc1ccccc1` (stereo not drawn), the activation is 34% (active).
With `CN(Cc1ccccc1)C(=O)c1cn(C)c2ccc(S(=O)(=O)N3CCCCC3)cc2c1=O`, the activation was 0.115% (inactive).
Regarding `Cc1ccc2nc(/C(C#N)=C/c3ccccc3F)[nH]c2c1`, the activation is 1.62% (inactive).
On to `CN(C)c1ccc(/C=C2\NC(=S)N(Cc3ccccc3)C2=O)cc1`, for which the activation is 94.7% (active).
`Cc1c(C)n(Cc2ccc(Cl)cc2)c2ccc(C(=O)NCCc3ccc(S(N)(=O)=O)cc3)cc12`: the activation is 0.277% (inactive).
Consider `COc1ccc(CNC(=O)Cc2coc3ccc(C(C)C)cc23)cc1`, for which the activation is -0.0096% (inactive).
Consider `CC(=O)c1ccc(NC(=O)CSc2nc(-c3ccccc3F)nc3c2c(=O)n(C)c(=O)n3C)cc1`, for which the activation is 0.407% (inactive).
Turning to `COc1cccc(N2CCN(S(=O)(=O)c3ccc4c(c3)CCCN4C(C)=O)CC2)c1`, the activation was -0.749% (inactive).
Consider `COc1ccc(CNC(=O)c2cc3c(-c4ccccc4F)nn(C)c3s2)c(OC)c1`, for which the activation is -0.894% (inactive).
For the compound `CCOc1ccc(NC(=O)c2cnn(-c3ccccc3)c2-n2cccc2)cc1`, the activation was -2.32% (inactive).
The result for `Cc1ccc(C)n1-c1nnc(N2CCC(C(=O)NCc3ccc(F)cc3)CC2)s1` reads -0.123% (inactive); that for `CC1=C(c2ccc(F)cc2)S(=O)(=O)N=C1N1CCC(C(=O)NCCc2ccccc2C)CC1`, 0.06% (inactive).
The result for `O=S(=O)(c1ccc2c(c1)OCCO2)N1CCN(S(=O)(=O)c2cc(F)ccc2F)CC1` reads -0.372% (inactive); that for `N#CN1CCC(NS(=O)(=O)c2cccc(F)c2)C1` (stereo not drawn), 0.751% (inactive); that for `CCOC(=O)c1c(C)oc2nc(C)nc(N3CCN(c4ccc(OC)cc4)CC3)c12`, -1% (inactive).
In the case of `CCOC(=O)C1CCN(C(c2ccc(F)cc2)c2sc3nc(-c4ccco4)nn3c2O)CC1` (stereo not drawn), the activation is 0.0847% (inactive).
`COc1ccc(N2CCN(C3=NS(=O)(=O)C(c4cccc(Br)c4)=C3C)CC2)cc1`: the activation was -0.301% (inactive).
As to `COc1cccc(C(=O)NC(=O)Nc2nc(C)cc(C(F)(F)F)n2)c1`, the activation was 1.04% (inactive).
`CCOC(=O)c1c(S(=O)(=O)N2CCCC(C(=O)NCc3ccc(F)cc3)C2)c(C)n(CC)c1C` (stereo not drawn): the activation was -0.483% (inactive).
As to `Cc1nc2ccc(S(=O)(=O)N(CC(=O)Nc3ccc(F)cc3)Cc3ccccc3)cc2s1`, the activation is -0.726% (inactive).
Consider `NC(=O)c1ccc(NC(=O)COC(=O)c2c3c(nc4ccccc24)/C(=C\c2ccc4c(c2)OCO4)CCC3)cc1`, for which the activation is 50.8% (active).
The value for `CCOc1cc(/C=C(\C#N)C(=O)Nc2ccccc2C)ccc1OCc1cc(=O)n2nc(CC)sc2n1` was -1.33% (inactive); that for `COc1ccc(CCNC(=O)Cn2c(=O)cc(C(F)(F)F)c3c(C)nn(C)c32)c(OC)c1` was -0.214% (inactive).
As for `CCc1ccccc1NC(=O)CCOc1ccccc1`, the activation is 0.744% (inactive) and -1.55% (inactive).
For the compound `Cc1ccccc1NC(=O)CN1C(=O)C(C)(C)c2ccccc21`, the activation was 0.364% (inactive).
With `N#C/C(=C/c1ccc(N2CCCCC2)o1)C(=O)NCCc1c[nH]c2ccccc12`, the activation was 43.2% (active).
Consider `CC(=O)Nc1c(C)nn(-c2ccccc2)c1N1CCC(C(=O)Nc2cc(Cl)ccc2C)CC1`, for which the activation was -0.0803% (inactive).
The value for `CCOC(=O)c1ccc2[nH]c3c(c2c1)CCCC3NC=O` (stereo not drawn) was 0.37% (inactive); that for `Cn1c(=O)c2c(nc(SCC(=O)Nc3ccc(F)cc3)n2Cc2ccccc2)n(C)c1=O` was -1.27% (inactive); that for `O=C(NCCCO)C(=O)Nc1c2c(nn1-c1ccc(F)cc1)CSC2` was -1.01% (inactive).
The value for `Cc1cccc(N2CCN(c3c(CN4CCCC4)c(=O)oc4ccccc34)CC2)c1C` was 0.139% (inactive).
